# High-throughput results (PubChem BioAssay)
# FadD28 binding = inhibitors of Mycobacterium tuberculosis FadD28 bisubstrate binding | 360,000 compounds, 0.22% hits | AID 588549 | inhibition, % at 12.5 µM | FadD28 bisubstrate probe binding, fluorescence polarization; in the data active = inhibition above about 8.5%, passing the limit was not always enough
# FBA Mtb inh = Mtb fructose-bisphosphate aldolase inhibition; P9WQA3; purified M. tuberculosis FBA, fluorescence read-out; inhibition, % at 1 µM; 360,000 compounds, 2.3% hits; in the data active = inhibition above about 27%;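 note: 0% = vehicle and 100% = reference inhibitor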
# Target sequence (P9WQA3 whole entry, looked up): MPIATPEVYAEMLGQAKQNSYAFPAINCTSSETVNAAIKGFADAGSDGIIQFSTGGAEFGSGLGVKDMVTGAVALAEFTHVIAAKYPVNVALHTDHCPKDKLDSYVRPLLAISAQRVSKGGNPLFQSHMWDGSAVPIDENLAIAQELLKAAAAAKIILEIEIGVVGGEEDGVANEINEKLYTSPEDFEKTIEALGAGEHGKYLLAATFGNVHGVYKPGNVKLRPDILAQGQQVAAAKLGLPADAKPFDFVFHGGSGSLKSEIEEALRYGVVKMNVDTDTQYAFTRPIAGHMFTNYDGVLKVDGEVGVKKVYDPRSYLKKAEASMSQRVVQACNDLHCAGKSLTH
# Mtb hypoxia rep = inhibitors of hypoxia-regulated fluorescent reporter in Mycobacterium tuberculosis; M. tuberculosis hypoxia-regulated fluorescent reporter, fluorescence; fluorescence inhibition, % (test concentration not listed); 300,000 compounds, 0.1% hits; AID 1159583; in the data active = fluorescence inhibition mostly above about 23%, no sharp cut-off; inactive = mostly below about 17%
# Mtb BioA inh = BioA (M. tuberculosis) enzyme inhibition; purified M. tuberculosis BioA enzyme, plate reader; inhibition, % at 9.99 µM; 360,000 compounds, 0.096% hits; AID 602481; in the data active = inhibition above about 40%
# GDH-TPI counter = GDH-TPI coupled enzyme inhibition counter-screen | 360,000 compounds, 1.2% hits | GDH-TPI coupled enzyme counterscreen, NADH absorbance | inhibition, % at 4.8 µM; in the data active = inhibition above about 30%;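 note: 0% = DMSO wells and 100% = wells lacking the enzyme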
# Active calls of the source: *; . = no result shown; + = active, no number. In the library only some 2.9% were active in any assay of this set; here they are far more common.
SMILES,FadD28 binding,FBA Mtb inh,Mtb hypoxia rep,Mtb BioA inh,GDH-TPI counter
CC(=O)c1ccc(NC(=O)c2sc3nc(N4CCOCC4)c4c(c3c2N)CCCC4)cc1,-2,5,0,2,11
Cc1cc(=O)oc2c(CN3CCCCC3)c(O)ccc12,-2,.,.,.,16
S=c1nccc(-c2ccc3c(c2)CCO3)[nH]1,-2,4,.,-1,49*
COP(=O)(OC)c1nc(-c2cccc3ccccc23)oc1NCc1ccccc1,-3,192*,10,-1,16
CC1CC(=O)c2c(cc3c(-c4c(O)cc(O)c5c(O)c6c(cc45)OC(C)CC6=O)c(O)cc(O)c3c2O)O1 (stereo not drawn),13*,-6,.,2,17
CN1CCN(C(=O)c2cc3c(=O)n4ccccc4nc3s2)CC1,-4,+,6,0,10
CC(=NN=C(N)N)c1ccccc1,.,.,3,.,.
COc1cc(C=NNc2nc3c([nH]2)c(=O)n(C)c(=O)n3C)ccc1O,-3,0,9,2,24
O=C(Nc1ccc(-c2nc3cc(Cl)ccc3c(=O)o2)cc1)c1ccco1,-14,0,10,1,5
CCCNC(=O)N(C)C[C@@H]1Oc2cc(C#CC3CC3)ccc2S(=O)(=O)N([C@@H](C)CO)C[C@H]1C,.,.,.,-3,.
O=C(c1ccc([N+](=O)[O-])o1)N1CCc2ccccc2C1,-1,-2,47*,.,8
C[C@@H]1CCCCO[C@@H](CN(C)S(=O)(=O)c2ccc(F)cc2)[C@H](C)CN([C@H](C)CO)C(=O)c2cc(NC(=O)Nc3ccc(C(F)(F)F)cc3)ccc2O1,.,.,.,1,.
CC(C)c1nc2oc3c(NCc4ccccn4)ncnc3c2c2c1COC(C)(C)C2,-4,8,13,-1,-7
CCc1ccc(S(=O)(=O)Nc2ccc(-c3nc4cccnc4s3)cc2)s1,-2,+,4,-3,45*
COC(=O)c1ccc(-c2ccc(C=NNC(=O)CC3(C)OCCCO3)o2)cc1,.,.,5,.,.
c1ccc(Cn2ccc(-c3cnc(-c4ccccc4)s3)n2)cc1,-3,182*,.,.,18
CCc1cc(=O)oc2c(CN3CCN(C)CC3)c(O)ccc12,0,+,10,0,18
CCOC(=O)C1CCCN(C(=O)c2ccc(C(=O)c3ccccc3)cc2)C1 (stereo not drawn),0,1,-1,-1,2
CNC(=S)N/N=C/c1ccc(-c2cccc(C(=O)O)c2)o1,-2,7,.,.,85*
CN(C)c1ccc(C=Nc2ccccc2)cc1,-1,1,-2,-1,46*
COc1cc(-c2nc3ccc(N4CCN(C)CC4)cc3[nH]2)cc(OC)c1OC,-2,+,14,.,11
CCCNC(=O)[C@H]1N[C@H]2c3ccc(C4=CCCC4)c(=O)n3C[C@H]2[C@@H]1CO,.,.,.,0,.
O=C(O)C1Nc2c(Cl)cc(Cl)cc2C2C=CCC12 (stereo not drawn),14*,-1,-3,1,-1
O=C(C[C@@H]1CC[C@H]2[C@@H](COC[C@H](O)CN2Cc2nccs2)O1)N1CCC(Cc2ccccc2)CC1,.,.,.,-2,.
COc1cc(OC)cc(-c2c(C#Cc3ccsc3)c3cc(-c4ccc5cc[nH]c5c4)ccc3n2C)c1,-3,19,5,-2,33*
SMILES,FadD28 binding,FBA Mtb inh,Mtb hypoxia rep,Mtb BioA inh,GDH-TPI counter
COc1cccc(N2CCN(C(=O)c3cc4c(s3)-c3ccccc3OC4)CC2)c1,-4,5,13,-2,9
COC(=O)C1(C#N)C(c2ccccc2)C1(C(=O)OC)C(=O)OC (stereo not drawn),-3,2,17,-2,-7
COc1ccc(-c2c(C#Cc3ccsc3)c3cc(-c4ccc5cc[nH]c5c4)ccc3n2C)cc1,-1,4,-1,1,17
Cc1cccc(-c2nnc(SCC#N)n2Cc2ccccc2)c1,-3,2,8,15,3
Cc1cc(OCC(=O)N2CCc3ccccc3C2)c2c(-c3ccccc3)cc(=O)oc2c1,-1,-2,.,-5,10
COc1ccc(C=NNc2nc(N3CCCC3)nc(N3CCCC3)n2)cc1O,.,.,0,.,.
COc1ccc(-c2ccnc3nc(N4CCOCC4)nn23)cc1,-2,84*,8,-2,34*
O=C(N[C@H]1CC[C@@H](CCNS(=O)(=O)c2ccc(Cl)cc2)O[C@H]1CO)c1cnccn1,.,.,.,-3,.
O=C(CC(=O)c1c(F)cccc1Cl)c1ccccc1O,-1,10,-4,0,33*
